VACV Venus inh: vaccinia inhibition (Venus reporter); Potency, µM (highest dose often 36.5 µM), inactives show at the top dose activity change, negative = inhibition, most hits filed as inhibitors; Vaccinia virus Venus reporter expression, fluorescence; 330,000 tested, 0.46% active; calls by dose curve; tested in A549 cells; further: potency means the concentration at half of the fitted maximal effect; nearly all actives have a fitted effect of over 30% in size
VACV mCherry inh: inhibitors of vaccinia virus infection (mCherry reporter signal). Vaccinia virus mCherry reporter infection, fluorescence. Potency, µM (titrated, usually from 36.5 µM), for the others: top-dose activity change, negative = inhibition, hits mostly inhibitors. 310,000 tested, 0.63% active. AID 720579; calls by dose curve; tested in A549 cells; further: potency means the concentration at half of the fitted maximal effect; nearly all actives have a fitted effect of over 35% in size
FMDV antiviral: antivirals against foot and mouth disease virus; FMDV antiviral cell-based qHTS; Potency, µM (titrated, usually from 57.9 µM), for the others: at the highest dose activity change, negative = inhibition, hits mostly inhibitors; 410,000 tested, 1.2% active; AID 1159524; calls by dose curve; tested in HEK293T cells; further: read-out not given here; potency means the concentration at half of the fitted maximal effect; nearly all actives have a fitted effect of over 45% in size
HCMV antiviral: human cytomegalovirus inhibition | HFF cells, HCMV-luciferase reporter, 72 h; active compounds read low | activity change, negative = inhibition, % at 57.5 µM | 410,000 tested, 4.5% active | AID 1259415; in the data active means activity change below about -60%; inconclusive means no clear call, values can overlap the other calls; inactive means above about -39%
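Steps: HFFs plated, 16 h 37C; compounds added; HCMV-luciferase added to MOI 1 PFU/cell; 72 h 37C; OneGlo reagent, 5 min room temperature; luminescence read, normalized to controls.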
MARV entry inh: blocks Marburg virus binding to or entry into cells; Potency, µM (top dose mostly 37.8 µM), for inactives: at the highest dose activity change, negative = inhibition, most hits filed as inhibitors; 300,000 tested, 1.8% active; AID 540276; Marburg virus pseudotyped entry inhibition, cell reporter; calls by dose curve; tested in HEK293 cells; further: potency means the concentration at half of the fitted maximal effect
Lassa entry inh: blocks Lassa virus binding to or entry into cells; 300,000 tested, 1.2% active; Lassa virus pseudotype entry inhibition, cell reporter; Potency, µM (top dose mostly 37.9 µM), inactives show at the highest dose activity change, negative = inhibition, hits mostly inhibitors; calls by dose curve; tested in HEK293 cells; further: potency means the concentration at half of the fitted maximal effect; nearly all actives have a fitted effect of over 50% in size
The depositor's hits bear a star; i = inactive; ? = inconclusive; . = no result shown; [ ] = dose if it differs, or a comment. Sampled rows, rich in hits. Any-hit rate of the full collection: about 6.5%. On the % scale 0 is the no-effect control and ±100 the full control effect.

SMILES | VACV Venus inh | VACV mCherry inh | FMDV antiviral | HCMV antiviral | MARV entry inh | Lassa entry inh
COCCN1CCN(C(=O)c2cnn(-c3nccc(-c4cc5ccccc5o4)n3)c2C2CC2)CC1 | -9% | -26% | -1% | . | . | .
O=Nc1ccc(Cl)cn1 | . | . | . | 4 | . | .
COc1ccc(C(NC(C)=O)c2cc(Cl)c3cccnc3c2O)cc1OC (configuration not stated) | ? | ? | -17% | -100* | ? | 2.8µM*
CCCS(=O)(=O)NC(=O)C1(C)CCCN(C(=O)c2c(-c3ccccc3)noc2C)C1 (configuration not stated) | -4% | 0% | -6% | -63* | . | .
CCCCN1C(C(=O)c2ccccc2)=C(OC(C)=O)c2ccccc2S1(=O)=O | ? | -20% | ? | -108* | ? | ?
O=C(CCN1C(=O)/C(=C\c2cccs2)SC1=S)Nc1ccccn1 | 22% | 7% | -7% | -37 | -42%[46.1 µM] | -22%
COc1cccc(NC(=O)Cn2c(=O)c3cccn3c3ccc(F)cc32)c1 | -3% | -2% | 0% | -65* | . | -1%[46.1 µM]
Cn1c(SCc2ccc(Cl)cc2)nnc1-c1ccc(NC(=O)CCc2ccccc2)cc1 | -14% | -2% | . | . | . | .
C[C@H]1[C@@H](C(=O)N2CCCC2)CC(=NOCc2ccccc2)C(=NOCc2ccccc2)C[C@H]1c1ccccc1 | . | . | . | . | -29%[14.2 µM] | ?
O=C(NC(=S)Nc1ccc(Oc2ccc(Cl)cc2)cc1)c1ccccc1 | -29% | -8% | -21% | -87* | 2% | 0%
CCOc1ccc(CN(C)C(C)C(=O)Nc2ccc([N+](=O)[O-])cc2Cl)cc1OC (configuration not stated) | -13% | -8% | 22µM* | ? | ? | 1%
Nc1nc(NCCc2ccccc2)c2[nH]cnc2n1 | -20% | -10% | . | . | . | .
O=C(c1ccco1)N1CCN(C(c2ccccn2)c2nnnn2C2CCCC2)CC1 (configuration not stated) | -8% | i | . | -7 | 2% | 21%
CN(C)c1ncc2nc(-c3cccs3)c(=O)n(C)c2n1 | . | . | 27% | . | . | .
O=c1cc(CCl)nc(Cc2c(Cl)cccc2Cl)[nH]1 | ? | ? | ? | -93* | ? | ?
CCC1CN(C(=O)Nc2ccc(C(=O)O)cc2)c2cc(Cl)ccc2O1 (configuration not stated) | -11% | -7% | -8% | -16 | 6%[46.1 µM] | 26%[46.1 µM]
COc1ccccc1N1CCN(C(=O)C(C)N(c2ccc(C)c(C)c2)S(C)(=O)=O)CC1 (configuration not stated) | -23% | . | 35µM* | -15 | -28% | -18%
CC(=NNC(=S)N1CCN(c2ccccn2)CC1)c1nccs1 | ? | 2.8µM* | -9% | . | ? | ?
COC(=O)Cc1[nH]n(-c2nc3ccccc3s2)c(=O)c1C(C)=Nc1ccc(C)cc1 | -16% | -11% | 0.35µM* | -78* | ? | ?
CN(C)CCNc1ccc(-c2nn(C)c(=O)c3ccccc23)cc1[N+](=O)[O-] | -15% | -13% | 4% | 3 | ? | -2%[46.1 µM]
S=C1Cc2ccccc2N1 | . | . | 32µM* | -83* | . | .
COc1cccc(NS(=O)(=O)c2c(C)n(C)c(=O)n(C)c2=O)c1 | -1% | 3% | 2% | -70* | . | .
Fc1ccc(-c2cc(-c3nc(-c4ccccc4)no3)[nH]n2)cc1 | -4%[7.34 µM] | -1%[7.34 µM] | 46% | -29 | . | ?
Cc1c(/C=N/NC(=O)COc2ccccc2[N+](=O)[O-])c2ccccc2n1C | . | . | -15% | 13 | -23% | -4%
Cc1oc(-c2ccccc2F)nc1CS(=O)(=O)CC(=O)N1CCN(c2ccc(Cl)cc2)CC1 | ? | ? | 16µM* | -83* | -27%[46.1 µM] | ?
COC(CN(C(=O)CCl)C(C(=O)NC1CCCCC1)c1ccccc1C)OC (configuration not stated) | 11µM* | 13µM* | ? | -97* | ? | ?
Cn1nnnc1Sc1ccc([N+](=O)[O-])cc1Cl | ? | 10µM* | -23% | ? | ? | -7%
Cn1c(O)c(/C=N/NC(=O)c2cc3ccccc3cc2O)c2ccccc21 | ? | 7.9µM* | 0% | -24 | ? | -25%
Cn1c(SCc2ccc(F)cc2)nc2ccc(C(=O)NCc3cccc(Cl)c3)cc21 | -27% | ? | -5% | -23 | ? | .

Source: PubChem BioAssay
